Assay outcomes (PubChem BioAssay)
A selection: hits, their analogues and other compounds. The true share with any hit is near 3.4%.
ERa coact pot: ER-alpha (human) coactivator binding potentiation; P03372; TR-FRET ERalpha-LBD/SRC-Cy5 coactivator binding, 2 h; 100 = basal binding, no effect; coactivator binding (% of control), % at 25.6 µM; hit rate 1.3% among 86,000; AID 639; in the data active = activity above about 200%;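 also: binding measured in presence of low estradiol as agonist stimulus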
PTPN22 inh 2: blocks human PTPN22 phosphatase activity; Q9Y2R2; inhibition, % at 2 µM; recombinant LYP catalytic domain, DiFMUP fluorescence; hit rate 0.21% among 96,000;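 active = inhibition at 2 µM at or above a set limit, the screen mean plus 3 SD, cut at about 24% in these data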
FAK inh: inhibitors of human focal adhesion kinase | Q05397 | biochemical FAK kinase activity assay | inhibition, %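 (tested at 7 µM)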 | hit rate 0.84% among 97,000 | AID 727; in the data active = inhibition above about 19%
LYP act: activators of human LYP (PTPN22) phosphatase; recombinant LYP, DiFMUP fluorescence; 0 = plate median, 100 = signal doubled; activation, % at 2 µM; hit rate 0.11% among 96,000;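 active = activation at 2 µM above a set limit, the mean plus 5 SD, cut at about 37% in these data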
ERb SRC1 inh: ER-beta (human) coactivator binding inhibition | hit rate 1.3% among 86,000 | TR-FRET ER-beta LBD / SRC1-Cy5 peptide binding; receptor agonist-loaded with 1 µM estradiol | inhibition, % at 25.6 µM | Q92731;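 active = compounds whose percent inhibition of the receptor-coactivator binding signal exceeds about 50% in the single-dose screen, limit read from the data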
Target sequence (Q92731 whole entry, looked up, the tested form may be a part): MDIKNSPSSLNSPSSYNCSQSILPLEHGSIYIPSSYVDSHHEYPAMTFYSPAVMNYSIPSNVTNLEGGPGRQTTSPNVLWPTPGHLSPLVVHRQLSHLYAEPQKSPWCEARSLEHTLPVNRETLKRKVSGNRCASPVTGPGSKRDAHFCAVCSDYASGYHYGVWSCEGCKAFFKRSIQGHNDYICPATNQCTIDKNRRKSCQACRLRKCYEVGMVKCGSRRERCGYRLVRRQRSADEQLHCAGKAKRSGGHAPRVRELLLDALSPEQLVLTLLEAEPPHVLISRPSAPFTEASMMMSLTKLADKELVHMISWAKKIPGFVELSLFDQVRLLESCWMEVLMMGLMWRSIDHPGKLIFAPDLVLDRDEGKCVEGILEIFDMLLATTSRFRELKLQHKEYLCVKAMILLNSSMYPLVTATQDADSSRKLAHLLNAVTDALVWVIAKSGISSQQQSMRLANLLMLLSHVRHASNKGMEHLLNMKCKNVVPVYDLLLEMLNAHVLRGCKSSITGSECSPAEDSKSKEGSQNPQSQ
ERa SRC1 inh: blocks coactivator binding to human estrogen receptor alpha; P03372; TR-FRET ER-alpha LBD / SRC-1 peptide, estradiol-bound; inhibition, % at 25.6 µM; hit rate 1.7% among 86,000; in the data active = inhibition above about 50%
Large screens that a line does not name were inactive; [ ] = remark or other dose.

Cc1cc(NC(=O)CSc2nc3ccccc3c(=O)n2Cc2ccc(F)cc2)no1	ERa coact pot 232.3[fluorescence artefact?], ERb SRC1 inh 50.1[fluorescence artefact?]
CCSc1cnn(-c2ccccc2)c(=O)c1SCC	none
O=C(O)Cc1ccc(NC(=O)C2CC=CCC2C(=O)O)cc1 (configuration not stated)	ERa coact pot 233.9
C[C@]12CC[C@H]3C(=CCc4cc(O)ccc43)[C@@H]1CCC2=O	ERa coact pot 206.0 (no result: PTPN22 inh 2, FAK inh, LYP act)
CC(C)c1nnc(N2C(=O)c3oc4ccccc4c(=O)c3C2c2ccco2)s1 (configuration not stated)	none (no result: ERa coact pot, ERb SRC1 inh, ERa SRC1 inh)
Cc1nc2cc(-c3ccccc3)nn2c(C)c1CCC(=O)NCc1ccco1	ERa SRC1 inh 80[fluorescence artefact?]
CCOC(=O)c1cnc(SCC(=O)Nc2nnc(CC)s2)nc1N	ERa coact pot 235.2
Cc1ccc(-c2cc(C(=O)NCc3ccco3)no2)cc1	none
CCOC(=O)CSc1nn(C)c(=S)s1	ERa SRC1 inh 65
Cc1ccc(-c2nc3cccnc3o2)cc1NC(=O)COc1ccc(Cl)cc1C	ERa coact pot 210[fluorescence artefact?]
CC1CCCC(C)N1C(=O)CSc1nnc(COc2ccccc2)n1-c1ccccc1 (configuration not stated)	none
COc1ccc(Cl)cc1S(=O)(=O)N1CCN(C(=O)c2cc(OC)c(OC)c(OC)c2)CC1	none
CCOC(=O)CCn1c(=O)c2c(nc(Br)n2Cc2ccccc2)n(C)c1=O	none
c1ccc2c(c1)OCC(c1nnc3sc(-c4cnccn4)nn13)O2 (configuration not stated)	ERb SRC1 inh 82[fluorescence artefact?], ERa SRC1 inh 92[fluorescence artefact?]
N#Cc1c(N)nc(SC2CCCCC2=O)c(C#N)c1-c1ccco1 (configuration not stated)	ERa coact pot 217[fluorescence artefact?]
COc1ccc(NC(=O)CSc2nc3ccccc3c(=O)n2CCCN2CCCCC2)c(OC)c1	none
CCOC(=O)CSc1nc(N)c(C#N)c(-c2ccc(OC)cc2)c1C#N	ERa coact pot 258.5[fluorescence artefact?]
CC1=NOC(=O)/C1=C\c1ccc(-c2cc(Cl)ccc2Cl)o1	none
Cc1n[nH]c(=O)nc1Nc1ccc(O)cc1	none
Cc1cc(NC(c2cccnc2)c2ccc3cccnc3c2O)no1 (configuration not stated)	none
COc1ccc2cc3cc(C(=O)Nc4cc(OC)c(OC)c(OC)c4)oc3nc2c1	none
O=C(CSc1nc(-c2ccc(F)cc2)cc(C(F)(F)F)n1)NCc1ccco1	none
CCNC(=O)CSc1ncnc2sccc12	ERa SRC1 inh 66[fluorescence artefact?]
COc1ccc(F)cc1S(=O)(=O)NC1CCCC1	none
C=CCSC1=N/C(=C\C=C\c2ccco2)C(=O)S1	ERb SRC1 inh 64, ERa SRC1 inh 78
COc1cccc(-n2c(SCC(=O)N3CCCC3)nc3c([nH]c4ccccc43)c2=O)c1	ERa coact pot 285[fluorescence artefact?]
Cc1ccccc1-n1nc2c(c1NC(=O)c1ccc(Br)o1)CSC2	ERa coact pot 207.2[fluorescence artefact?]
CCOC(=O)CC1=C(C(=O)OCC)C(c2cccs2)C(C#N)=C(N)O1 (configuration not stated)	ERa SRC1 inh 93[fluorescence artefact?]
CCSC1=NC2(CCCCC2)Nc2sc3c(c21)CCCC3	none
COc1ccc(NC(=O)C(=O)N/N=C/c2cc(C)n(-c3cccc(Cl)c3Cl)c2C)c(OC)c1	none (no result: ERa coact pot, ERb SRC1 inh, ERa SRC1 inh)
Oc1ccc(Nc2nc3ccccc3nc2Nc2ccc(O)cc2)cc1	ERb SRC1 inh 83.2[fluorescence artefact?], ERa SRC1 inh 73.4[fluorescence artefact?]
c1ccc2c(c1)CCOC2CNCCCN1CCCCC1 (configuration not stated)	none
Cc1onc(-c2ccccc2)c1-c1n[nH]c(=S)n1-c1ccccc1	none
COc1ccc(-c2cn(-c3ccc(C)cc3)c(=O)n2CC(=O)Nc2ccc(OC)cc2OC)cc1	none
CC(C)C(O)P(=O)(OCc1ccccc1)c1ccc(N(C)C)cc1 (configuration not stated)	ERa SRC1 inh 51.6[fluorescence artefact?]
Cc1ccc(S(=O)(=O)CCC(=O)N2CCN(c3ccc(Cl)cc3)CC2)cc1	none
Cc1ccc(-c2nc3ncccc3o2)cc1NC(=O)Cc1ccc(Cl)cc1	ERa SRC1 inh 52[fluorescence artefact?]
COC(=O)c1cc(NC(=O)Cc2ccccc2[N+](=O)[O-])cc(C(=O)OC)c1	none (no result: ERa coact pot, ERb SRC1 inh, ERa SRC1 inh)
Cc1nc2c(c(=O)n1Cc1ccccc1Cl)c1nc3ccccc3nc1n2Cc1ccco1	none (no result: PTPN22 inh 2, FAK inh, LYP act)
COc1cc(OC)cc(-c2nnc(SCC(=O)Nc3cc(C)on3)o2)c1	ERa coact pot 393.4[fluorescence artefact?]
S=c1[nH]nc(-c2ccc3ccccc3n2)o1	ERa coact pot 471[fluorescence artefact?]
S=C(N=Nc1ccccc1)NNc1ccccc1	none (no result: PTPN22 inh 2, FAK inh, LYP act)
CCOC(=O)c1sc(Nc2ccccc2)nc1C	none
CCOC(=O)CN(C(=O)CSc1nnc(CNc2ccc(C)cc2C)n1CC)c1ccccc1	none
CCCCCCNC(=O)c1c(N)n(/N=C/c2ccco2)c2nc3ccccc3nc12	none (no result: ERa coact pot, ERb SRC1 inh, ERa SRC1 inh)
CCOC(=O)CSc1nc(N)c(C#N)c(-c2cccs2)c1C#N	none (no result: ERa coact pot, ERb SRC1 inh, ERa SRC1 inh)
Cc1sc2nc3c4ccccc4c(NCc4ccco4)nn3c(=O)c2c1C	ERa SRC1 inh 55.8[fluorescence artefact?]
Cc1nnc(SCC(=O)NCc2ccco2)n1-c1ccccc1	none
COc1ccc(-c2nnc(SCC(=O)NC(=O)NCc3ccccc3)o2)cc1	ERa coact pot 312.5[fluorescence artefact?]
C1COC(NC(C2CC2)C2CC2)=N1	none (no result: PTPN22 inh 2, FAK inh, LYP act)
CN1Cc2cc(C(=O)c3cc(Cl)cc(CSc4ncccn4)c3O)cnc2NC1=O	ERa SRC1 inh 55.9
O=C(NC1CCCCC1)C(c1ccccc1)N1CCc2ccccc21 (configuration not stated)	ERa SRC1 inh 99[fluorescence artefact?]
N#CC1=C(N)SC(N)=C(C#N)C1c1cccc(O)c1	none
CCCCN1CCc2c([nH]c3c(C)cccc23)C1=O	ERa coact pot 587[fluorescence artefact?] (no result: PTPN22 inh 2, FAK inh, LYP act)
O=C(Cn1cnc2c(oc3ccccc32)c1=O)c1ccccc1	ERa coact pot 266[fluorescence artefact?]
CC(/C=C/C=C/c1ccccc1)=N/NC(=O)CNc1ccc(C)cc1	none (no result: ERa coact pot, ERb SRC1 inh, ERa SRC1 inh)
COc1cc(C(=O)N2CCN(S(=O)(=O)c3ccc(F)cc3)CC2)cc(OC)c1OC	ERb SRC1 inh 66.7[fluorescence artefact?]
COC(=O)c1sccc1NC(=O)c1sccc1C	none
CCOC(=O)CCn1cc(F)c(=O)n(Cc2ccccc2)c1=O	ERa coact pot 238[fluorescence artefact?]
COc1ccc(CCn2c(SCC(=O)Nc3cc(C)on3)nc3ccsc3c2=O)cc1OC	ERa coact pot 313.7
COc1ccccc1N1CCN(c2nc3ccccn3c(=O)c2C=O)CC1	none (no result: ERa coact pot, ERb SRC1 inh, ERa SRC1 inh)
N#Cc1c(N)nc(SCc2ccccn2)c(C#N)c1-c1cccs1	ERa coact pot 373[fluorescence artefact?]
Cc1c(C(=O)OCC(C)C)[nH]c2c1C(=O)CC(c1cccs1)C2 (configuration not stated)	none
